# Shiga inhibitor = Shiga toxin inhibition; Vero cells, Shiga toxin protein synthesis inhibition reporter; inhibition, % at 38.7 µM; 9.2% of 290,000 active; in the data active = inhibition mostly above about 28%, no sharp cut-off; inactive = mostly below about 43%; also: 0% is about no effect
# Pf growth 48h = inhibits P. falciparum growth in the first generation, 48 h | P. falciparum luciferase growth in erythrocytes, 48 h | Potency, µM (doses to about 28.7 µM), without a hit: at the top dose activity change, negative = inhibition, usual class: inhibitors | 5.9% of 310,000 active | AID 504832; also: potency is read from the fitted curve at half-maximal effect; % is scaled to controls: 0 for no effect and ±100 for the full control effect
#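 A one-generation exposure of luciferase-tagged malaria parasites in RPMI 1640/Albumax erythrocyte culture, 37 C and 5% CO2. Inhibition is inferred from decreased luminescence after adding detection reagent.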
# Pf growth 96h = inhibits malaria parasite growth, 96 h; P. falciparum luciferase reporter growth, 96 h; Potency, µM (top dose mostly 28.7 µM), for inactives: at the top dose activity change, negative = inhibition, actives largely listed as inhibitors; 6.9% of 320,000 active; AID 504834; also: potency is read from the fitted curve at half-maximal effect; % is scaled to controls: 0 for no effect and ±100 for the full control effect
#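 Delayed-death screen, second-generation endpoint: infected erythrocytes, 2% hematocrit, 0.05% parasitemia final; 96 hours at 37 C, 5% CO2; luciferase detection reagent; luminescence decrease equals reduced growth.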
# Cycloheximide cs = counter-screen hit for Shiga toxin inhibitors, cycloheximide. cell reporter, cycloheximide protein synthesis inhibition counterscreen. max response, %. 12% of 300,000 active. AID 2314; in the data active = max response mostly above about 13%, no sharp cut-off; inactive = mostly below about 14%; also: read at 38.3 µM for the half of the compounds with a filed dose; 0% is about no effect
# An asterisk follows results filed as active; ? = inconclusive; . = no result given; + = active, no number; ! = not confirmed by another sample; [ ] = dose if it differs, or a comment. Only some compounds are listed: those with a hit (about 21% of all), similar ones and a draw of the others. Unless noted, calls follow the shape of the dose curve; as a rule, active = well fitted inhibition curve with a large enough effect; inconclusive = small, poorly fitted or top-dose-only effect, or another doubt; inactive = no such curve, though single readings can be large or run the other way.
SMILES,Shiga inhibitor,Pf growth 48h,Pf growth 96h,Cycloheximide cs
COCCn1c(SCC(=O)N2CCCC2)nnc1-c1ccoc1C,82*,6%,?,13
CC(C)(C)C(=O)c1cnc(Nc2ccccc2Cl)s1,67*,77%,157%,59*
O=C(Nc1nc(-c2ccccc2)cs1)c1ccc(S(=O)(=O)N2CCc3ccccc32)cc1,10,?,?,2
O=C(Cc1ccccc1[N+](=O)[O-])Nc1ccc2c(c1)OCCO2,89*,86%,?,55*
O=C(CCN1C(=O)c2ccccc2S1(=O)=O)Nc1cccc(F)c1,.,-24%,5%,.
O=C(CN(c1ccccc1)S(=O)(=O)c1ccc(F)cc1)NC1CCS(=O)(=O)C1 (stereo unspecified),-1,31%,46%,5
COc1ccc(/C=N/NC(=O)c2sccc2OCc2ccc(F)cc2)cc1OC,7,?,12µM*,-3
CCCc1nc(Nc2nc3ccccc3o2)nc(C)c1C(=O)OCC,129*,126%,.,61*
CC(C)CCNC(=O)CN1N=C(c2ccc(Cl)cc2)CCC1=O,-7,20%,23%,-3
C=C(C)CSc1nnc([C@@H]2CCCN2C(=O)OC(C)(C)C)o1,-9,-5%,-3%,-5
CC(=O)C1=C(C)Nc2ncnn2C1c1ccc(Cl)cc1Cl (stereo unspecified),14,?,14%,11
O=C(COc1ccc2ccccc2c1)N1CCN(c2ccccc2)CC1,.,33%,30%,.
CCOc1ccccc1OCCCC(=O)NNC(=O)c1nn(C)c(=O)c2ccccc12,.,-22%,?,.
COc1ccc(C2CC(c3ccccc3)Oc3ccc(C(C)(C)C)cc32)cc1 (stereo unspecified),23,.,.,9
CN1C(=O)C(=Cc2ccc(N3CCCCCC3)o2)C(=O)N(C)C1=S,-2,-9%,.,3
CCN(CC)C(=O)c1ccc(NC(=O)c2cccc(S(=O)(=O)N3CCN(Cc4ccccc4)CC3)c2)cc1,.,10µM*,12µM*,.
Cc1ccccc1-n1c(C)cc(/C=N/NC(=O)c2ccncc2)c1C,68*,?,?,36*
COC(CNC(=S)Nc1ccc([N+](=O)[O-])cc1)OC,+,54%,7%,14*
N#CCCn1nc(-c2ccc(Cl)cc2)cc1Nc1ccccc1NC(=O)C(F)(F)F,-1,-7%,12µM*,3
Cc1cccc(N(C(=O)Cc2cccs2)C(C(=O)NC2CCCC2)c2ccncc2)c1 (stereo unspecified),11,-48%,-17%,-1
COc1ccc(NC(=O)[C@@H]2[C@@H]3C(=O)N(C4CCCCC4)C(=O)[C@@H]3C3c4ccccc4C=CN32)cc1 (stereo partly specified),20,7.4µM*,15µM*,3
O=C(CN1C(=O)NC2(CCCCC2)C1=O)N1CCN(S(=O)(=O)c2ccc(F)c(F)c2F)CC1,.,9%,1%,.
Cc1cccc(CSc2[nH]c(=O)ncc2C)c1,10,50%,31%,10
CNC1=CC(=O)CC(c2ccccc2)C1 (stereo unspecified),-25,3%,12%,-2
CN(C)c1ccc(S(=O)(=O)N(C)C)cc1NC(=O)Cc1cccc2ccccc12,-5,?,?,3
SMILES,Shiga inhibitor,Pf growth 48h,Pf growth 96h,Cycloheximide cs
CC(C)(C)N=C1NN=C(c2ccc(S(=O)(=O)N3CCCCC3)cc2)CS1,.,3.7µM*,?,.
CCCCCCCCNC(=O)c1cnsn1,18,1%,-20%,-1
CCCN(CCC)CCNC(=O)CCC(=O)Nc1ccc2nc(N3CCOCC3)cc(C)c2c1,75*,63%,?,40*
O=C(Nc1ccc2c(c1)oc1ccccc12)c1cccnc1,58,?,2.1µM*,38*
C[C@]12CCC(=O)C=C1CC[C@@H]1[C@@H]2[C@@H](O)C[C@@]2(C)[C@H]1CC[C@]2(O)C(=O)COC(=O)CCC(=O)O,3,13µM*!,12µM*!,1
Cc1ccc(-c2cc(C(=O)N3CCN(c4ncccn4)CC3)c3ccccc3n2)cc1,53,?,13%,49*
Cc1ccc(S(=O)(=O)N2CC=C(c3c(C)n(CC(=O)N4CCCC4)c4ccccc34)CC2)cc1C,-3,.,.,-5
CCN(CC)CCCNc1nc2cc(OC)c(OC)cc2c2nc(-c3cccnc3)nn12,-7,4.1µM*,.,-7
COc1cc(NC(=O)c2ccc3c(c2)OCCO3)ccc1NC(=O)c1ccco1,39*,60%,2.3µM*,19*
C=CCn1c(C)nnc1SCC(=O)Nc1cc(S(=O)(=O)N2CCCC2)ccc1Cl,.,-11%,-11%,.
COc1cc(/C=N/NC(=O)c2cccs2)ccc1O,97*,76%,35%,52*
Cc1ccc(NC(=O)C2OCCc3ccccc32)cc1C (stereo unspecified),100*,-24%,-4%,37*
CC(C)n1c(SCC(=O)Nc2ccc(N3CCOCC3)cc2)nnc1-c1ccco1,19,-3%,-19%,4
COc1ccc(C)cc1NC(=O)CNC(=O)[C@@H]1Cc2ccccc2CN1,1,17%,37%,17
C/C(=N/NC(=O)c1ccccc1)C1=C(O)CC(C)(C)CC1=O,-12,-25%,?,-1
CCN(Cc1nc2cc(Cl)ccc2c(=O)[nH]1)C(=O)c1cc2c(s1)CCCCC2,.,33%,27%,.
COC(=O)c1cccc(NC(=O)/C(=C\c2ccccc2)NC(=O)c2ccccc2Cl)c1,-10,-8%,?,-1
O=C(Nc1ccccc1)c1ccc(N2CCN(c3ccccn3)CC2)c(S(=O)(=O)N2CCOCC2)c1,-7,.,3.7µM*,-2
COc1ccc(NS(=O)(=O)c2cccc(C(=O)N3CCN(Cc4cc(OC)ccc4OC)CC3)c2)cc1,-4,?,?,-2
O=C1CCCC2=C1Sc1ccc(Cl)cc1N2,13,0%,-18%,12
Cc1ccccc1NC(=O)Cc1nc(COC(=O)CCNS(=O)(=O)c2ccccc2)cs1,.,10µM*,?,.
O=C(CCc1ccccc1)Nc1ccccc1F,74*,.,296%,30*
O=C1/C(=C\c2ccc(O)c(O)c2)Oc2c1ccc(O[C@@H]1O[C@H](CO)[C@@H](O)[C@H](O)[C@H]1O)c2O,2,.,.,10
O=S(=O)(c1ccc(Cl)nc1)N1CCCCC1,-8,12%,-11%,-4
CCC(C)(C)n1nnnc1C(c1ccc(C)cc1)N1CCN(Cc2cccnc2)CC1 (stereo unspecified),-19,13µM*,-4%[5.75 µM],-7
Cc1oc2c(cc(NS(=O)(=O)c3ccc(F)cc3)c3ccccc32)c1C(=O)O,3,3%,7.4µM*,-3
Cc1n(CC(O)COC2CCCCC2)c2ccccc2[n+]1C (stereo unspecified),-3,6.6µM*,27%,-5

# Screens: PubChem BioAssay, National Center for Advancing Translational Sciences (NCATS)
